Pf growth 48h = Primary qHTS for delayed death inhibitors of the malarial parasite plastid, 48 hour incubation; P. falciparum luciferase growth in erythrocytes, 48 h; Potency, µM (titrated, usually from 28.7 µM), usual class: inhibitors; hit rate 5.9% among 310,000; AID 504832, 2011; active = well fitted inhibition curve with a large enough effect; inconclusive = small, poorly fitted or top-dose-only effect, or another doubt; inactive = no such curve, though single readings can be large or run the other way
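Growth was read as firefly luciferase luminescence after a 48 h, 37 C, 5% CO2 exposure of compounds to reporter-bearing P. falciparum cultures (0.1% parasitemia, 2% hematocrit final) in Albumax-supplemented RPMI 1640.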
SARS PLpro yeast = qHTS of Yeast-based Assay for SARS-CoV PLP; S. cerevisiae expressing SARS-CoV PLpro, growth rescue; Potency, µM (top dose mostly 32.9 µM), hits mostly activators; hit rate 0.19% among 330,000; AID 485353, 2010; note: nearly all actives have a fitted effect of over 55% in size
CHX counter = Cycloheximide Counterscreen for Small Molecule Inhibitors of Shiga Toxin; cell reporter, cycloheximide protein synthesis inhibition counterscreen; max response, %; hit rate 12% among 300,000; AID 2314, 2010; in the data active = max response mostly above about 13%, no sharp cut-off; inactive = mostly below about 14%; note: read at 38.3 µM for the half of the compounds with a filed dose
Pf growth 96h = Primary qHTS for delayed death inhibitors of the malarial parasite plastid, 96 hour incubation. P. falciparum luciferase reporter growth, 96 h. hit rate 6.9% among 320,000. AID 504834, 2011. Potency, µM (series often up to 28.7 µM), actives largely listed as inhibitors; active = well fitted inhibition curve with a large enough effect; inconclusive = small, poorly fitted or top-dose-only effect, or another doubt; inactive = no such curve, though single readings can be large or run the other way
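Luminescence readout: decreased luciferase signal marks inhibited growth of reporter-expressing P. falciparum in infected red cells (2% hematocrit, 0.05% parasitemia final), exposed to compound two generations (96 h, 37 C, 5% CO2).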
NS1 inh = qHTS Assay for Inhibitors of Influenza NS1 Protein Function; Potency, µM (top dose mostly 46.1 µM); hit rate 0.4% among 270,000; AID 2326, 2010; note: actives are rising curves; nearly all actives have a fitted effect of over 50% in size
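Read-out: OD600 growth recovery of NS1-expressing budding yeast. Cells grown overnight at 30C in -URA glucose medium, washed, resuspended and diluted 1:100 in 2% galactose assay medium, pH 6.0. Same strain lacking NS1 served as positive control.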
Shiga toxin inh = A qHTS for Small Molecule Inhibitors of Shiga Toxin. Vero cells, Shiga toxin protein synthesis inhibition reporter. inhibition, % at 38.7 µM. hit rate 9.2% among 290,000. AID 2315, 2010; in the data active = inhibition mostly above about 28%, no sharp cut-off; inactive = mostly below about 43%
Each line names hits and unclear results; the compound was inactive in the other large screens. Hits are enriched below; roughly 21% of the tested compounds scored in any of these assays. Unless noted, calls come from the whole dose curve.

Cc1ccccc1C(=O)NCCOc1ccccc1Cl	CHX counter 36 (no result: Shiga toxin inh)
O=C(Nc1ccccn1)C(=O)N1CCCCC1	Shiga toxin inh 47
CC1CCCC(NC(=O)C2N(CCCN3CCCC3)C(=O)C3C(C(=O)Nc4cccc(Cl)c4)C4C=CC32O4)C1C (stereo not drawn)	Pf growth 48h inconclusive
CCN1CC(CN(C)Cc2nc(-c3ccc(C(F)(F)F)cc3)no2)CC1=O (stereo not drawn)	none
COc1ccc(-c2csc(NC(=S)NC(=O)c3ccco3)n2)cc1	none (no result: NS1 inh)
COC(=O)c1cc(S(=O)(=O)NCc2ccc(S(N)(=O)=O)cc2)oc1C	none
NS(=O)(=O)c1ccc(CCNC(=O)c2ccccc2-c2ccccc2)cc1	none
Cn1c(=O)cc(OCC(=O)NCc2cccs2)c2ccccc21	Pf growth 96h inconclusive, Shiga toxin inh 50.6 (no result: NS1 inh)
COc1ccc(N(C(=O)c2ccc(F)cc2)C2=CC3CCC(C2)N3C)cc1 (stereo not drawn)	none (no result: Pf growth 96h)
CN(C)/C=C1/C(=O)N(c2ccc([N+](=O)[O-])cc2)N=C1c1ccccc1	CHX counter 34.2, Shiga toxin inh 82.7
COC(=O)c1ccc2c(=O)[nH]c(COC(=O)CCC(=O)c3ccc(Cl)cc3)nc2c1	none (no result: CHX counter, NS1 inh, Shiga toxin inh)
O=C(CSc1ccc2nnc(-c3ccc(Cl)cc3)n2n1)N1CCCc2ccccc21	CHX counter 17, Pf growth 96h inconclusive
O=C1c2ccccc2C(Nc2ccc(F)c(Cl)c2)N1c1ccccn1 (stereo not drawn)	Pf growth 96h 4.65µM (no result: Pf growth 48h)
CN1CCN(C(=O)CCN2C(=O)/C(=C/c3ccccc3Cl)SC2=S)CC1	none
N#C/C(=C\c1cccnc1)c1nc2c(s1)CCCC2	CHX counter 44.0, Shiga toxin inh 155.6
O=C(O)c1ccnc2c(O)cccc12	Pf growth 48h inconclusive, Pf growth 96h inconclusive (no result: CHX counter, NS1 inh, Shiga toxin inh)
CCCCNC(=O)C(c1ccc(OCC(=O)OC)c(C(=O)OC)c1)N(CCc1c[nH]c2ccccc12)C(=O)CCCCCN1C(=O)NC(c2ccc(-c3ccccc3)cc2)C(C(=O)OCc2ccccc2)=C1C (stereo not drawn)	Pf growth 48h 2.3µM, Pf growth 96h 2.9µM, NS1 inh inconclusive
COc1ccc(Oc2nc(-c3ccccc3)ncc2S(=O)(=O)c2ccccc2)cc1	Pf growth 48h 15µM, Pf growth 96h inconclusive
CC(C)OCCCNc1ncnc2c1[nH]c1ccccc12	Pf growth 48h 5.9µM, CHX counter 16, Pf growth 96h inconclusive
C[C@@H]1CC(=O)[C@H]2CC(CO)=CCC[C@@H]2[C@@]1(C)CC/C(=C/CO)CO	Pf growth 48h inconclusive, Pf growth 96h inconclusive (no result: CHX counter, NS1 inh, Shiga toxin inh)
COc1ccc(-c2nnc(SCC(=O)NCc3ccco3)n2C)cc1	none
COc1ccc2oc(C(=O)Nc3nc(-c4ccccn4)cs3)c(C)c2c1	Pf growth 48h inconclusive, Pf growth 96h 6.6µM (no result: CHX counter, NS1 inh, Shiga toxin inh)
Cc1ccc(Nc2ncnc3sc(C)c(C)c23)cc1	CHX counter 24.0, Pf growth 96h 9.28µM, Shiga toxin inh 78.8
Clc1ccc(/C=N/Nc2ncnc3nc[nH]c23)cc1	Pf growth 48h inconclusive, CHX counter 39, Pf growth 96h 12µM
S=C(c1ccc(Br)cc1)N1CCCC1	none
CC(C)[C@@H](CO)NC(=O)c1ccc2c3n(nc2c1)-c1ccccc1CO3	CHX counter 37, Shiga toxin inh 50
COC(=O)c1cc2c(s1)-c1ccccc1OC2	CHX counter 28, Shiga toxin inh 64 (no result: Pf growth 48h)
COC(=O)c1ccc(NC(=O)CN2CCN(S(=O)(=O)c3ccc(Br)cc3)CC2)cc1	Pf growth 96h 9.28µM
Cc1cc(OCC#N)nc(N)n1	Pf growth 96h inconclusive
C#CCOCCOCCOCCNc1nc(N2CCOCC2)nc(N2CCN(C(=O)[C@H](Cc3cc4ccccc4[nH]3)n3cc([C@@H](N)Cc4ccc(O)cc4)nn3)CC2)n1	Pf growth 48h inconclusive, Pf growth 96h 1.9µM
O=C(O)C1CC(=O)N(c2ccc(OCc3ccccc3Cl)cc2)C1 (stereo not drawn)	none (no result: Pf growth 96h)
COc1ccc(S(=O)(=O)NCc2ccc3c(c2)OCO3)cc1OC	Pf growth 96h 1.17µM
COc1ccc(/C=N/Nc2nncc3ccccc23)c(OC)c1	CHX counter 51, Shiga toxin inh 106
O=C(CN1C(=O)NC2(CCOc3ccccc32)C1=O)Nc1ccc(Br)cc1F (stereo not drawn)	none (no result: CHX counter, NS1 inh, Shiga toxin inh)
Cc1cccc(C(=O)OCC(=O)c2ccc3c(c2)OCO3)c1O	CHX counter 71, Shiga toxin inh 78
COc1ccc(Cc2nnc(NC(=O)c3cccs3)s2)cc1	none (no result: Pf growth 96h)
CC(C)C1(C)C(=O)N=C2c3ccccc3C(=O)N21 (stereo not drawn)	Pf growth 96h 12µM
CCN(CCNC(=O)C1CCCN(Cc2nc(-c3ccc(OC)cc3)oc2C)C1)c1ccccc1 (stereo not drawn)	Pf growth 48h 5.2µM
Cc1cc(-c2ccc(Br)cc2)n[nH]1	CHX counter 31, Shiga toxin inh 82
O=C(c1cc2ccccc2o1)N1CCN=C1SCc1cccnc1	Pf growth 96h inconclusive
C/C(=N\Nc1nc2ccccc2[nH]1)c1ccc(N2CCOCC2)cc1	Pf growth 48h 4.15µM, CHX counter 40.0, Pf growth 96h 1.65µM, Shiga toxin inh 60.6 (no result: NS1 inh)
COc1ccc(C(=O)OCC(=O)N2CCCC2=O)c(OC)c1	CHX counter 32.7, Shiga toxin inh 75.1
OCc1c(OCc2cccc(F)c2)ccc2ccccc12	CHX counter 25, Pf growth 96h inconclusive (no result: SARS PLpro yeast, Shiga toxin inh)
Cc1ccc(C)n1-c1ccc(C(=O)N/N=C/c2ccncc2)cc1	Pf growth 48h inconclusive, Pf growth 96h inconclusive (no result: NS1 inh)
CC(NC(=O)c1ccccc1Cl)C(=O)N1CCN(Cc2ccc3c(c2)OCO3)CC1 (stereo not drawn)	none (no result: CHX counter, NS1 inh, Shiga toxin inh)
O=C(Nc1nnc(C2CCCCC2)s1)c1cccs1	CHX counter 28
CCc1nnc(NC(=O)CCC(=O)NC2CCCC2)s1	Pf growth 96h inconclusive
Cc1ccc(NC(=O)CCC(=O)c2cccs2)nc1	none (no result: CHX counter, NS1 inh, Shiga toxin inh)
CCOc1ccc2oc(C(=O)O)c(C)c2c1	CHX counter 25.8
COc1ccccc1C(=O)C1CCCN(C(=O)c2cc(CC(C)C)nc(C)n2)C1 (stereo not drawn)	none
Cc1cccc(NC(=O)c2cc([N+](=O)[O-])ccc2NC2CCCCC2)c1	Pf growth 48h 8.3µM, Pf growth 96h inconclusive
Cc1c(C(=O)OCC(C)(C)CN(C)C)oc2ccccc12	CHX counter 44, Shiga toxin inh 87

Screening data deposited in PubChem BioAssay by National Center for Advancing Translational Sciences (NCATS).
